Data from PubChem BioAssay (NCATS).
“And” between values parts separate entries of the source, which are not always exact repeats. Equal entries are not always repeated. Results filed as inconclusive are left out. Where a call stands in place of a potency, no number is given. Where a structure was tested more than once in an assay, its records may differ in their call. The source made the active and inactive calls. The call rests on the fitted dose curve; in most records, active means well fitted curve in the direction sought with a large enough effect; inconclusive means small, poorly fitted or top-dose-only effect, or another doubt; inactive means no such curve, though single readings can be large; an effect the other way counts as inactive or inconclusive. Peptide text beside a SMILES is read from it.

Assays:
[1] = NS1 protein of Zika virus - qHTS assay to identify small molecule inhibitors in human HEK 293 cells (AID 1347053); further: nearly all actives have a fitted effect of over 55% in size
Procedure, shortened: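 Inhibition of NS1 expression was scored in HEK 293 cells given compound 1 h ahead of MR766 virus (MOI = 0.5). Following 24 h at 37 C, two anti-NS1 antibodies generated a TR-FRET signal, scaled between uninfected and infected controls.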

[2] = qHTS of pediatric cancer cell lines to identify multiple opportunities for drug repurposing: Primary screen for TC32 cells (AID 1347089); further: nearly all actives have a fitted effect of over 60% in size
Procedure, shortened: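 Luminescent CellTiter-Glo read-out of metabolically active TC32 cells after 48 h compound exposure. Primary: MIPE 11-point, 0.78 nM–46 µM; NPC 8-point, 0.59 nM–46 µM. Confirmatory: 11-point dilutions.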

[3] = qHTS of pediatric cancer cell lines to identify multiple opportunities for drug repurposing: Primary screen for DAOY cells (AID 1347090); further: nearly all actives have a fitted effect of over 55% in size; on activity change, negative = cytotoxic: series mostly up to about 46 µM
Procedure, shortened: (§1)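 Eight- or eleven-point concentration series, 48 h treatment at 37 degrees C in growth media; readout CellTiter-Glo luminescence. Potency and efficacy were taken from the concentration-response curves.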

[4] = qHTS of pediatric cancer cell lines to identify multiple opportunities for drug repurposing: Primary screen for SJ-GBM2 cells (AID 1347091)
Procedure, shortened: as §1

[5] = qHTS of pediatric cancer cell lines to identify multiple opportunities for drug repurposing: Primary screen for A673 cells (AID 1347092); further: nearly all actives have a fitted effect of over 45% in size
Procedure, shortened: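 A673 cells (500-1,000 cells/well in growth media) were pre-incubated 5 h at 37 degrees C, then exposed to compounds for 48 h. Viability was read as CellTiter-Glo luminescence; concentration-response curves came directly from the primary screen.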

[6] = qHTS of pediatric cancer cell lines to identify multiple opportunities for drug repurposing: Primary screen for SK-N-MC cells (AID 1347093); on activity change, negative = cytotoxic: series mostly up to about 46 µM
Procedure, shortened: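 Metabolically active cells were quantified by ATP-dependent luminescence (CellTiter-Glo, 15 min at room temperature) following 48 h treatment. Cells had been plated at 500-1,000 per well and settled for 5 h beforehand.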

[7] = qHTS of pediatric cancer cell lines to identify multiple opportunities for drug repurposing: Primary screen for BT-37 cells (AID 1347094); on activity change, negative = cytotoxic: series mostly up to about 57 µM
Procedure, shortened: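 500-1,000 cells/well; 5 h pre-incubation 37 °C/5% CO2; compound pinned; 48 h; CellTiter-Glo, 15 min RT; luminescence. MIPE 11-pt from 0.78 nM, NPC 8-pt from 0.59 nM final. Bortezomib 2.3 µM final as positive control.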
Potency means the concentration at half of the fitted maximal effect.

SMILES	Potency [1]	Potency [2]	Potency [3]	Potency [4]	Potency [5]	Potency [6]	Potency [7]	activity change, negative = cytotoxic [4]	activity change, negative = cytotoxic [5]	activity change, negative = cytotoxic [7]
CCCCCCCCCCCCCCCCCCCCCCO	inactive	inactive	inactive	inactive	inactive	inactive	inactive			
CCC(C)(Oc1ccc(C2(c3ccc(OC(C)(CC)C(=O)O)cc3)CCCCC2)cc1)C(=O)O (stereo unspecified)	inactive	inactive	inactive	inactive	inactive	inactive	inactive			
NS(=O)(=O)c1cc(C(=O)O)c(NCc2ccco2)cc1Cl	inactive	inactive	inactive	inactive	inactive	inactive	inactive			
CC1Cc2ccccc2N1NC(=O)c1ccc(Cl)c(S(N)(=O)=O)c1 (stereo unspecified)	inactive	inactive	inactive	inactive	inactive	inactive	inactive			
Cc1cc(=O)oc2cc(O)ccc12	inactive	inactive	inactive	inactive	inactive		inactive			
CN(C)[C@@H](CCOc1cccc2ccccc12)c1ccccc1	inactive	inactive	inactive	inactive	inactive	23.5 µM (active)				
CCOC(=O)C1=C[C@@H](OC(CC)CC)[C@H](NC(C)=O)[C@@H](N)C1	inactive	inactive	inactive	inactive	inactive		inactive			
COC(=O)[C@H](Cc1ccccc1)NC(=O)[C@@H](N)CC(=O)O (H-Asp-Phe-OMe)	inactive	inactive	inactive	inactive	inactive		inactive			
CC(C)Oc1ccc2c(=O)c(-c3ccccc3)coc2c1	inactive	inactive	inactive	inactive	inactive	inactive	inactive			
O=C(OC1C[C@H]2CC[C@@H](C1)[N+]21CCCC1)C(O)(c1ccccc1)c1ccccc1 (stereo partly specified)	inactive	inactive	inactive	inactive	inactive	14.8 µM (active)	inactive			
CN1C(C(=O)Nc2ccccn2)=C(O)c2sccc2S1(=O)=O	inactive	inactive	inactive	inactive	inactive	inactive	inactive			
NC(=O)Cc1cccc(C(=O)c2ccccc2)c1N	inactive	inactive	inactive	inactive	inactive	inactive	inactive			
N=C(N)c1ccc2cc(OC(=O)c3ccc(N=C(N)N)cc3)ccc2c1	inactive	inactive	inactive	inactive	inactive	inactive	inactive			
COCCCN1CCC(NC(=O)c2cc(Cl)c(N)c3c2OCC3)CC1	inactive	inactive	inactive	inactive	inactive		inactive			
CC(C)(S)[C@@H](N)C(=O)O	inactive	inactive	inactive	inactive	inactive	inactive	inactive			
CCCCC(CC)COC(=O)C(C#N)=C(c1ccccc1)c1ccccc1 (stereo unspecified)	inactive and 23.5 µM (active)	inactive	inactive	inactive	inactive	16.8 µM (active) and 7.43 µM (active)	inactive			
CCOC(=O)c1c(C)n(C)c2ccc(O)cc12	inactive	inactive	inactive	inactive	inactive		inactive			

SMILES	Potency [1]	Potency [2]	Potency [3]	Potency [4]	Potency [5]	Potency [6]	Potency [7]	activity change, negative = cytotoxic [4]	activity change, negative = cytotoxic [5]	activity change, negative = cytotoxic [7]
CN(C)c1ccc2nc3ccc(=[N+](C)C)cc-3sc2c1	inactive	16.5 µM (active) and 21 µM (active)	2.35 µM (active) and 6.68 µM (active)	3.32 µM (active) and 2.66 µM (active)	9.35 µM (active) and 8.41 µM (active)	1.18 µM (active) and 1.19 µM (active)	19.3 µM (active) and 15.5 µM (active)			
N=C(N=C(N)N)N1CCOCC1	inactive	inactive	inactive	inactive	inactive		inactive			
CCC1=C(C)CN(C(=O)NCCc2ccc(S(=O)(=O)NC(=O)NC3CCC(C)CC3)cc2)C1=O (stereo unspecified)	inactive	inactive	inactive	inactive	inactive		inactive			
S=c1nc[nH]c2nc[nH]c12	14.8 µM (active)	8.36 µM (active) and 20.8 µM (active)	2.66 µM (active) and 5.9 µM (active)	1.19 µM (active) and 3.32 µM (active)	1.33 µM (active)	11.8 µM (active)	2.46 µM (active) and 3.43 µM (active)			
CCN(CCO)CCCC(C)Nc1ccnc2cc(Cl)ccc12 (stereo unspecified)	inactive	inactive	inactive		2.35 µM (active)		3.85 µM (active)	13.4% [at 4.84 µM] (inactive)	4.16% [at 4.84 µM] (inactive)	5.71% [at 6.03 µM] (inactive)
Cc1nc2n(c(=O)c1CCN1CCC(c3noc4cc(F)ccc34)CC1)CCCC2	inactive	inactive	inactive	inactive	inactive	inactive	inactive			
O=C(O)c1cn(-c2ccc(F)cc2)c2cc(N3CCNCC3)c(F)cc2c1=O	inactive	inactive	inactive	inactive	inactive	inactive	inactive			
Cc1c(C(=O)NN2CCCCC2)nn(-c2ccc(Cl)cc2Cl)c1-c1ccc(Cl)cc1	18.7 µM (active)	inactive	inactive	13.2 µM (active)	4.69 µM (active)		3.85 µM (active)			
c1ccc2[nH]c(-c3cscn3)nc2c1	inactive	inactive	inactive	inactive	inactive		inactive			
CCOc1cc(CC(=O)N[C@@H](CC(C)C)c2ccccc2N2CCCCC2)ccc1C(=O)O	inactive	inactive	inactive	inactive	inactive	4.69 µM (active)	inactive			
COc1cc(OC)c(C(=O)CCCN2CCCC2)c(OC)c1	inactive	inactive	inactive	inactive	inactive	inactive	inactive			
Nc1cccc2c1CN(C1CCC(=O)NC1=O)C2=O (stereo unspecified)	inactive	inactive	inactive	inactive	inactive		inactive			
COc1cc2c(N3CCN(C(=O)Nc4ccc(OC(C)C)cc4)CC3)ncnc2cc1OCCCN1CCCCC1	inactive	inactive	inactive	inactive	29.6 µM (active)	23.5 µM (active)				
Oc1ccc(OCc2ccccc2)cc1	inactive	inactive	inactive	inactive	inactive	inactive	inactive			
N[C@@H](Cc1cc(I)c(Oc2cc(I)c(O)c(I)c2)c(I)c1)C(=O)O	inactive	inactive	inactive	inactive	inactive	inactive	inactive			
CC(=O)NC[C@H]1CN(c2ccc(N3CCOCC3)c(F)c2)C(=O)O1	inactive	inactive	inactive	inactive	inactive	inactive	inactive			
CC(C)[C@H](N)C(=O)OCCOCn1cnc2c(=O)[nH]c(N)nc21	inactive	inactive	inactive	inactive	inactive		inactive			
